Measurements published in PubChem BioAssay (NCATS).
Records with an inconclusive call do not appear. The source made the active and inactive calls. The call rests on the fitted dose curve; in most records, active means well fitted curve in the direction sought with a large enough effect; inconclusive means small, poorly fitted or top-dose-only effect, or another doubt; inactive means no such curve, though single readings can be large; an effect the other way counts as inactive or inconclusive.

Key:
[1] = target: Cytochrome P450 2C9 (Homo sapiens) (UniProt P11712); assay: qHTS Assay for Inhibitors and Substrates of Cytochrome P450 2C9 (AID 883)
Procedure, shortened: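 A luminogenic readout tracked human CYP2C9 (10nM) converting deoxyluciferin (100uM, at KM) in 25mM KPO4 during 60 min at 37C with regenerated NADPH. Values normalized to 57uM sulphaphenazole as complete inhibition.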

7G8 = assay: qHTS profiling for inhibitors of Plasmodium falciparum proliferation (AID 504749); conditions: P. falciparum in erythrocytes, SYBR Green DNA, 72 h; series mostly up to 12.8 µM
Procedure, shortened: (§1)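 Parasite proliferation within erythrocytes, 72 h exposure. Endpoint: SYBR Green I fluorescence after overnight lysis at room temperature. Controls: 0.29 uM artemisinin, DMSO.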

CP191 = assay: as above; conditions: P. falciparum in erythrocytes, SYBR Green DNA, 72 h; series mostly up to 28.7 µM
Procedure, shortened: as §1

CP237 = assay: as above; conditions: P. falciparum in erythrocytes, SYBR Green DNA, 72 h; series mostly up to 28.7 µM
Procedure, shortened: as §1

CP250 = assay: as above; conditions: P. falciparum in erythrocytes, SYBR Green DNA, 72 h; series mostly up to 12.8 µM
Procedure, shortened: as §1

CP260 = assay: as above; conditions: P. falciparum in erythrocytes, SYBR Green DNA, 72 h; series mostly up to 28.7 µM
Procedure, shortened: as §1

CP265 = assay: as above; conditions: P. falciparum in erythrocytes, SYBR Green DNA, 72 h; series mostly up to 12.8 µM
Procedure, shortened: as §1

CP325 = assay: as above; conditions: P. falciparum in erythrocytes, SYBR Green DNA, 72 h; series mostly up to 28.7 µM
Procedure, shortened: as §1

CP335 = assay: as above; conditions: P. falciparum in erythrocytes, SYBR Green DNA, 72 h; series mostly up to 12.8 µM
Procedure, shortened: as §1

DIV14 = assay: as above; conditions: P. falciparum in erythrocytes, SYBR Green DNA, 72 h; series mostly up to 28.7 µM
Procedure, shortened: as §1

DIV17 = assay: as above; conditions: P. falciparum in erythrocytes, SYBR Green DNA, 72 h; series mostly up to 28.7 µM
Procedure, shortened: as §1

Dd2 = assay: as above; conditions: P. falciparum in erythrocytes, SYBR Green DNA, 72 h; series mostly up to 28.7 µM
Procedure, shortened: as §1

GB4 = assay: as above; conditions: P. falciparum in erythrocytes, SYBR Green DNA, 72 h; series mostly up to 28.7 µM
Procedure, shortened: as §1

ICS = assay: as above; conditions: P. falciparum in erythrocytes, SYBR Green DNA, 72 h; series mostly up to 28.7 µM
Procedure, shortened: as §1

PC15 = assay: as above; conditions: P. falciparum in erythrocytes, SYBR Green DNA, 72 h; series mostly up to 28.7 µM
Procedure, shortened: as §1

PC26 = assay: as above; conditions: P. falciparum in erythrocytes, SYBR Green DNA, 72 h; series mostly up to 28.7 µM
Procedure, shortened: as §1

SC27B = assay: as above; conditions: P. falciparum in erythrocytes, SYBR Green DNA, 72 h; series mostly up to 28.7 µM
Procedure, shortened: as §1

TAB165 = assay: as above; conditions: P. falciparum in erythrocytes, SYBR Green DNA, 72 h; series mostly up to 28.7 µM
Procedure, shortened: as §1

W2 = assay: as above; conditions: P. falciparum in erythrocytes, SYBR Green DNA, 72 h; series mostly up to 12.8 µM
Procedure, shortened: as §1

TAB113 = assay: as above; conditions: P. falciparum in erythrocytes, SYBR Green DNA, 72 h; series mostly up to 28.7 µM
Procedure, shortened: as §1

Measured: Potency
Further: nearly all actives have a fitted effect of over 60% in size.
Potency means the concentration at half of the fitted maximal effect.

Chain of Cytochrome P450 2C9 (Homo sapiens) (P11712 whole entry, looked up): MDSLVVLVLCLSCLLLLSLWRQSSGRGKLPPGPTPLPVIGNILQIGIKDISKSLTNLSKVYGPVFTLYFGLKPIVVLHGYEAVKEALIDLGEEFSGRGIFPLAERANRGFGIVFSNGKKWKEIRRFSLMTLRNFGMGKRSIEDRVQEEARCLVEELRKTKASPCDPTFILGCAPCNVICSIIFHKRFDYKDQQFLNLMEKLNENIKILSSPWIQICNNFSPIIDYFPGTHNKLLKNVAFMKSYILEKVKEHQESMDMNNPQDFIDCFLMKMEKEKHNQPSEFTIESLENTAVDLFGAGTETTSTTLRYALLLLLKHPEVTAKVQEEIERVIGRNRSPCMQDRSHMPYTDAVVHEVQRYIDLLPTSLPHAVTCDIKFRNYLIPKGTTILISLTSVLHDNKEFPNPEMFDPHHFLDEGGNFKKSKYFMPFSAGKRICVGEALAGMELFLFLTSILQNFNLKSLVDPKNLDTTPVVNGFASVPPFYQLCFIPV

N#Cc1cccc(NC(=O)N2CC[C@@]3(CCCN(C(=O)Oc4ccccc4)C3)C2)c1
inactive: [1]

CC1=NCCc2c1[nH]c1cc(O)ccc21
inactive: [1]

O=C(Oc1ccccc1)N1CCC2(CCN(Cc3ccncc3)CC2)CC1
active: [1] 3.98 µM

O=C(Oc1ccccc1)N1CCC2(CC1)CN(Cc1ccncc1)C2
active: [1] 3.16 µM

C[N+]1([O-])[C@@H]2CC(OC(=O)[C@@H](CO)c3ccccc3)C[C@@H]1[C@H]1O[C@H]12 (some centres not stated)
inactive: 7G8

COc1ccc2c(c1O)-c1c(OC)c(OC)cc3c1[C@H](C2)N(C)CC3
inactive: [1]

NCC[C@H](O)C(=O)N[C@H]1C[C@@H](N)[C@@H](O[C@H]2O[C@@H](CN)[C@@H](O)[C@@H](O)[C@@H]2N)[C@@H](O[C@H]2O[C@@H](CO)[C@@H](O)[C@@H]2O)[C@@H]1O
not listed: [1] | TAB113
inactive: all other assays above

C[C@H]1CN(C2CCC(C#N)(c3ccc(F)cc3)CC2)CC[C@@]1(C(=O)O)c1ccccc1 (some centres not stated)
not listed: [1]
inactive: all other assays above

CC(C)c1c(CN(C)[C@@H](C)Cc2ccccc2)n(C)n(-c2ccccc2)c1=O
active: [1] 7.94 µM
not listed: 7G8 | ICS | W2
inactive: all other assays above

C[N+]1(C)[C@@H]2CC[C@H]1CC(OC(=O)[C@@H](CO)c1ccccc1)C2 (some centres not stated)
not listed: [1]
inactive: all other assays above

C[N+]1([O-])[C@@H]2CC[C@H]1CC(OC(=O)[C@@H](CO)c1ccccc1)C2 (some centres not stated)
not listed: [1]
inactive: all other assays above

CC[C@]1(c2cccc(O)c2)CCCCN(C)C1
inactive: 7G8 | CP191 | CP250 | CP260 | ICS | TAB113
active: CP237 3.16 µM | Dd2 3.16 µM | GB4 4.55 µM | W2 3.22 µM

C#CCN(C)[C@@H](C)Cc1ccccc1
not listed: [1] | CP250 | CP260 | DIV14
inactive: all other assays above

CCC[C@@](C)(COC(N)=O)COC(=O)NC(C)C
inactive: [1]

CN(C)C(=O)Oc1cc(OC(=O)N(C)C)cc([C@@H](O)CNC(C)(C)C)c1
not listed: [1]
inactive: all other assays above

CC(=O)OCC(=O)[C@@H]1CC[C@H]2[C@H]3CC[C@H]4C[C@@H](O)CC[C@]4(C)[C@@H]3C(=O)C[C@@]12C
not listed: [1] | CP260
inactive: all other assays above

COc1ccc2c(c1OC)C(=O)O[C@H]2[C@H]1c2cc3c(cc2CCN1C)OCO3
active: [1] 3.98 µM

COc1ccc(C[C@H]2c3cc(OC)c(OC)cc3CCN2C)cc1OC
inactive: [1]

C[C@H](N)[C@@H](O)c1ccccc1
not listed: [1]
inactive: all other assays above

CCN[C@]1(c2cccs2)CCCCC1=O
not listed: [1] | CP237 | GB4 | W2
inactive: all other assays above

CN(C)[C@@H]1C(=O)C(C(N)=O)=C(O)[C@]2(O)C(=O)C3=C(O)c4c(O)ccc(Cl)c4[C@](C)(O)[C@H]3C[C@@H]12
not listed: [1] | 7G8 | CP191 | CP260 | CP335 | Dd2 | ICS
inactive: all other assays above

C[C@H](NC(C)(C)C)C(=O)c1cccc(Cl)c1
inactive: CP191 | CP250 | CP260 | CP325 | DIV14 | GB4 | PC15 | PC26 | SC27B | TAB113 | TAB165

COc1ccc2c(c1OC)CN1CCc3cc4c(cc3[C@H]1C2)OCO4
active: 7G8 3.55 µM | DIV14 2.56 µM | DIV17 4.55 µM | GB4 2.03 µM | TAB113 3.16 µM | W2 2.28 µM

C[C@@]12CC[C@H]3[C@@H](CC[C@@H]4C[C@H]5S[C@H]5C[C@]43C)[C@H]1CC[C@H]2O
active: [1] 0.005 µM
not listed: 7G8 | ICS | W2
inactive: all other assays above

N[C@H]1C[C@H]1c1ccccc1
not listed: [1] | CP260
inactive: all other assays above

C[C@@]12CCC(=O)C=C1C=C[C@H]1[C@H]3CC[C@](O)(CCC(=O)O)[C@]3(C)CC[C@@H]12
active: ICS 3.55 µM | W2 5.73 µM
inactive: CP191 | CP237 | CP250 | CP265 | CP325 | CP335 | DIV14 | Dd2 | PC15 | SC27B

CN1Cc2c(ccc3c2OCO3)[C@@H]2[C@@H](O)Cc3cc4c(cc3[C@@H]21)OCO4
inactive: [1]
